Laboratory results: PubChem BioAssay AID1159580 (chemical genetic matrix, 2015)
Values joined by “and” are separate entries in the source; they are usually repeats but may differ in a detail not shown here. Identical values can stand only once. Hit rate of the full screen: of about 5,500 compounds, about 2,000 (36%) were called active. Another 18% or so got no clear call; they are omitted. Cut-off read from the data, not from the text of the source: active = normalized growth mostly below about 0.91 (no sharp cut-off); inconclusive = no clear call, values can overlap the other calls; inactive = mostly above about 0.92. Some of the results follow.

Experiment: chemical genetic growth profiling, strain panel (AID 1159580);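 note: tested at 20 µM; growth read once vehicle control cultures reached saturation at 30 °C; 1 = growth at the plate median or of vehicle wells; lower values mean less growth of the strain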
Conditions: S. cerevisiae deletion strains, growth OD

Measured: normalized growth

S=P(N1CC1)(N1CC1)N1CC1
inactive: locus YAL013W, strain DEP1, active compounds read low 1.01 | locus YAL021C, strain ccr4, active compounds read low 1 | locus YAL026C, strain drs2, active compounds read low 1.01 | locus YAL030W, strain snc1, active compounds read low 0.996 | locus YBL061C, strain skt5, active compounds read low 1.01 | locus YBR009C, strain hhf1, active compounds read low 1.01 | locus YBR021W, strain FUR4, active compounds read low 0.946 | locus YBR023C, strain chs3, active compounds read low 1.02 | locus YBR171W, strain sec66, active compounds read low 1.01 | locus YBR229C, strain ROT2, active compounds read low 1.01 | locus YBR231C, strain swc5, active compounds read low 1.01 | locus YBR279W, strain paf1, active compounds read low 0.999 | locus YCL011C, strain gbp2, active compounds read low 1.01 | locus YCL016C, strain dcc1, active compounds read low 0.999 | locus YCL029C, strain bik1, active compounds read low 1.01 | locus YCL061C, strain MRC1, active compounds read low 1 | locus YCL069W, strain vba3, active compounds read low 1.01 | locus YCR088W, strain abp1, active compounds read low 1.02 | locus YDL005C, strain med2, active compounds read low 1.01 | locus YDL035C, strain GPR1, active compounds read low 1.02 | locus YDL040C, strain nat1, active compounds read low 1.01 | locus YDL074C, strain BRE1, active compounds read low 1.01 | locus YDL101C, strain DUN1, active compounds read low 1.01 | locus YDL134C, strain PPH21, active compounds read low 1 | locus YDL192W, strain arf1, active compounds read low 0.995 | locus YDR001C, strain nth1, active compounds read low 1.01 | locus YDR069C, strain doa4, active compounds read low 0.997 | locus YDR101C, strain arx1, active compounds read low 0.997 | locus YDR137W, strain rgp1, active compounds read low 1.02 | locus YDR150W, strain NUM1, active compounds read low 1 | locus YDR159W, strain sac3, active compounds read low 1 | locus YDR162C, strain NBP2, active compounds read low 1.01 | locus YDR195W, strain ref2 0.971 | locus YDR297W, strain sur2, active compounds read low 1 | locus YDR318W, strain mcm21, active compounds read low 1.01 | locus YDR334W, strain swr1, active compounds read low 1.01 | locus YDR335W, strain msn5, active compounds read low 1 | locus YDR388W, active compounds read low 1.01 | locus YDR392W, strain spt3, active compounds read low 1.03 | locus YDR502C, strain sam2, active compounds read low 0.996 | locus YEL003W, strain gim4, active compounds read low 1 | locus YEL037C, strain rad23, active compounds read low 1 | locus YEL061C, strain CIN8 (second series), active compounds read low 1 | locus YEL061C, strain CIN8, active compounds read low 1.01 | locus YER015W, strain faa2, active compounds read low 1 | locus YER016W, strain bim1, active compounds read low 1 | locus YER110C, active compounds read low 1.01 | locus YER111C, strain swi4, active compounds read low 0.99 | locus YER155C, strain BEM2 (second series), active compounds read low 1.03 | locus YER155C, strain BEM2, active compounds read low 1 | locus YER167W, strain BCK2, active compounds read low 1.01 | locus YFR010W, strain ubp6, active compounds read low 1.01 | locus YGL078C, strain dbp3, active compounds read low 0.999 | locus YGL086W, strain mad1, active compounds read low 1 | locus YGL167C, strain pmr1, active compounds read low 1.01 | locus YGL173C, strain kem1, active compounds read low 1.02 | locus YGL227W, strain vid30, active compounds read low 1.01 | locus YGL240W, strain doc1, active compounds read low 1.01 | locus YGL248W, strain PDE1, active compounds read low 1.01 | locus YGL253W, strain hxk2, active compounds read low 1.02 | locus YGR078C, strain PAC10, active compounds read low 1.01 | locus YGR135W, strain pre9, active compounds read low 0.996 | locus YGR229C, strain SMI1, active compounds read low 0.971 | locus YGR252W, strain gcn5, active compounds read low 0.985 | locus YHR013C, strain ard1, active compounds read low 0.997 | locus YHR027C, strain rpn1, active compounds read low 0.997 | locus YHR030C, strain SLT2, active compounds read low 1.01 and 0.994 | locus YHR079C, strain IRE1 (second series), active compounds read low 1 | locus YHR079C, strain IRE1, active compounds read low 0.985 | locus YHR094C, strain hxt1, active compounds read low 1 | locus YHR129C, strain ARP1, active compounds read low 1.03 | locus YHR142W, strain chs7, active compounds read low 1 | locus YHR200W, strain rpn10, active compounds read low 0.997 | locus YIL066C, strain RNR3, active compounds read low 1.02 | locus YIL073C, strain SPO22, active compounds read low 0.993 | locus YIL125W, strain kgd1, active compounds read low 1.01 | locus YIR030C, strain dcg1, active compounds read low 1.02 | locus YJL092W, strain hpr5, active compounds read low 1 | locus YJL095W, strain BCK1 (second series), active compounds read low 1.01 | locus YJL095W, strain BCK1, active compounds read low 1.02 and 1.01 | locus YJL115W, strain asf1, active compounds read low 1.01 | locus YJL129C, strain trk1, active compounds read low 1.02 | locus YJL134W, strain LCB3, active compounds read low 1.01 | locus YJL154C, strain vps35, active compounds read low 1.01 | locus YJL164C, strain tpk1, active compounds read low 1.01 | locus YJL166W, strain qcr8, active compounds read low 1.01 | locus YJL168C, strain set2, active compounds read low 0.999 | locus YJL187C, strain SWE1 (second series), active compounds read low 1.01 | locus YJR043C, strain POL32, active compounds read low 1 | locus YJR066W, strain TOR1, active compounds read low 0.976 | locus YJR075W, strain HOC1, active compounds read low 1.01
